The full data set covers some 7,900 targets. This sample favours those with a hit. About 0.6% of all pairs of compound and target were hits. A number with no mark means an inactive call.
Experiments:
Test in all cases: log2 fold change, soluble protein after heating vs DMSO (PISA); higher = thermal stabilisation; K562 cells, 10 uM, 30 min; active = over 0.2 and 3.5 SD of the protein, either way, in both replicates (recomputed)
[1] = compound: C1=CC=C(C=C1)[C@H](COC2=CC3=C(C=C2)NC(=O)N3)NC(=O)C4=CC=CN(C4=O)CC5=CC(=C(C=C5)F)F
In short: (§1)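 K562 cells at 2×10^6 cells/mL were given 10 μM compound for 30 min. Aliquots then went through 3 min of heating across 48°C-58°C, were pooled, and were extracted in PBS with 0.5% NP-40 at 4°C, and the supernatant after 21,000xg for 90 min was quantified by TMTpro 16plex LC-MS/MS with channel sums equalised. Thermal stability relative to control samples, from duplicates, is given as log2 fold change.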

[2] = compound: CC1=C(SC2=C1C(=N[C@H](C3=NN=C(N32)C)CC(=O)N)C4=CC=C(C=C4)Cl)C
In short: as §1

[3] = compound: CC1=C2C(=CC=C1)N=C(N(C2=O)C3=CC=CC=C3C)CN4C=NC5=C(N=CN=C54)N
In short: as §1

[4] = compound: Cc1sc2c(c1C)C(c1ccc(Cl)cc1)=N[C@@H](CC(=O)OC(C)(C)C)c1nnc(C)n1-2
In short: as §1

[5] = compound: c1ccc([C@@H]2C[C@H]2NC2CCNCC2)cc1
In short: as §1

UniProt P55263, sequence (P55263 whole entry, looked up): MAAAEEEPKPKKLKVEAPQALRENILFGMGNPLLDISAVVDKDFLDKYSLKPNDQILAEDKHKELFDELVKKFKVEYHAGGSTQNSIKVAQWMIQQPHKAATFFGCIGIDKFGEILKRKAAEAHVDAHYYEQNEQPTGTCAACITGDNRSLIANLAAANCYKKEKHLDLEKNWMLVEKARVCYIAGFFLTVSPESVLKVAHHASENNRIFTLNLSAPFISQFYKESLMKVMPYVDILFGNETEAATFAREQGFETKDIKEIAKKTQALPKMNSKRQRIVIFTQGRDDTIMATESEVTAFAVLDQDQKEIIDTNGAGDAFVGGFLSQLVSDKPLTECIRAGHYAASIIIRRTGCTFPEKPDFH
UniProt O15254, sequence (O15254 whole entry, looked up): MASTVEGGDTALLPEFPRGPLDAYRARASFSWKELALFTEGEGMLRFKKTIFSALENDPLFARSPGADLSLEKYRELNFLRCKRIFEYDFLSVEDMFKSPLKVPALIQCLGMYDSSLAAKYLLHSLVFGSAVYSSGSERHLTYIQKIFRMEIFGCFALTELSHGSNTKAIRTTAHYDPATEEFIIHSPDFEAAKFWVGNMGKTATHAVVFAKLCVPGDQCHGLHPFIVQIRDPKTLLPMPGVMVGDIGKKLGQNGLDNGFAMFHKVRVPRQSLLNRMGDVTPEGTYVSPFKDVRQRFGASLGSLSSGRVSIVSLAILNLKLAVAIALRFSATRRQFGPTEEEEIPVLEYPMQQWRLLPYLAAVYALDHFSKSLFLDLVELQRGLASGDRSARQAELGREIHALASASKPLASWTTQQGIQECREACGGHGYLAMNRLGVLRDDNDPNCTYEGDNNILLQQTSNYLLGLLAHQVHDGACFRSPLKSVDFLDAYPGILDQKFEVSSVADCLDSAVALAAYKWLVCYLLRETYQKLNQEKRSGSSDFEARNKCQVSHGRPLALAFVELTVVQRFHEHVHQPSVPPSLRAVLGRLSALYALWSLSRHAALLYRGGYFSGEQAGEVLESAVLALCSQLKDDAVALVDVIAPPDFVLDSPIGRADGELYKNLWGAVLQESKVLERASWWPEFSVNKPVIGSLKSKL
UniProt P98171, sequence (P98171 whole entry, looked up): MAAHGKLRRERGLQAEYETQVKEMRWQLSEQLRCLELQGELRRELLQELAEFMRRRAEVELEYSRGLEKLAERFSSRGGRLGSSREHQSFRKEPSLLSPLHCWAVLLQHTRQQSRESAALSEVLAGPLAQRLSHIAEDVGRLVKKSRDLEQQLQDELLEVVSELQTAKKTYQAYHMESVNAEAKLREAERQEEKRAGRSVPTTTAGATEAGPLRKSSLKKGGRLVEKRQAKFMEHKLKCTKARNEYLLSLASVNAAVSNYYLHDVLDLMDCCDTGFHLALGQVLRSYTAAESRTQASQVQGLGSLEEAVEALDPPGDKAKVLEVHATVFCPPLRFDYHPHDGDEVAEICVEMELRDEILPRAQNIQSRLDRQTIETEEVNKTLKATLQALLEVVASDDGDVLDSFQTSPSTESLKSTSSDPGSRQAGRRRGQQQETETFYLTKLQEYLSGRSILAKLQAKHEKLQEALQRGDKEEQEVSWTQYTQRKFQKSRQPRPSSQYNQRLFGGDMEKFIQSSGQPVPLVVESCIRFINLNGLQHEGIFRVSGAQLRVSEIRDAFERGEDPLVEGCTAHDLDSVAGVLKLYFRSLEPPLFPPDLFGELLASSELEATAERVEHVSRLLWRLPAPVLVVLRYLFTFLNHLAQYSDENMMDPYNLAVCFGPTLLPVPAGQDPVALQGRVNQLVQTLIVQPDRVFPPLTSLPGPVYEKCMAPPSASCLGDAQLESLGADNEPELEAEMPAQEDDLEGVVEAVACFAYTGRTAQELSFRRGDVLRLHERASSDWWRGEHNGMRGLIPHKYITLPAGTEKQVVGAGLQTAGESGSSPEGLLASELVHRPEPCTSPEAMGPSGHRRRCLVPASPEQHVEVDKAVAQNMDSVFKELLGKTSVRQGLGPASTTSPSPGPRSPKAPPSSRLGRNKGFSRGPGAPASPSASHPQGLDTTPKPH
UniProt Q13895, sequence (Q13895 whole entry, looked up): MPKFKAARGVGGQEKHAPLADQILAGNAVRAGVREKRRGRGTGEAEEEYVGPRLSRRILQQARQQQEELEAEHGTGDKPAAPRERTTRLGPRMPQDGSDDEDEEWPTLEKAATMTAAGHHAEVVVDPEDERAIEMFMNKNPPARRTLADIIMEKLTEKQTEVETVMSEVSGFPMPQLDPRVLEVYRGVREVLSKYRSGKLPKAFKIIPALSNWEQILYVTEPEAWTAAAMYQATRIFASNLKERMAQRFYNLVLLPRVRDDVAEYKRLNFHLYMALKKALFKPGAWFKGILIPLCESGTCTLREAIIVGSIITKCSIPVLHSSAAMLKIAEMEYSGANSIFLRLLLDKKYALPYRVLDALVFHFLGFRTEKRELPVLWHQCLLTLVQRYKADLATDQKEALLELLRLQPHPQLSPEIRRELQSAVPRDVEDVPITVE
UniProt O60566, sequence (O60566 whole entry, looked up): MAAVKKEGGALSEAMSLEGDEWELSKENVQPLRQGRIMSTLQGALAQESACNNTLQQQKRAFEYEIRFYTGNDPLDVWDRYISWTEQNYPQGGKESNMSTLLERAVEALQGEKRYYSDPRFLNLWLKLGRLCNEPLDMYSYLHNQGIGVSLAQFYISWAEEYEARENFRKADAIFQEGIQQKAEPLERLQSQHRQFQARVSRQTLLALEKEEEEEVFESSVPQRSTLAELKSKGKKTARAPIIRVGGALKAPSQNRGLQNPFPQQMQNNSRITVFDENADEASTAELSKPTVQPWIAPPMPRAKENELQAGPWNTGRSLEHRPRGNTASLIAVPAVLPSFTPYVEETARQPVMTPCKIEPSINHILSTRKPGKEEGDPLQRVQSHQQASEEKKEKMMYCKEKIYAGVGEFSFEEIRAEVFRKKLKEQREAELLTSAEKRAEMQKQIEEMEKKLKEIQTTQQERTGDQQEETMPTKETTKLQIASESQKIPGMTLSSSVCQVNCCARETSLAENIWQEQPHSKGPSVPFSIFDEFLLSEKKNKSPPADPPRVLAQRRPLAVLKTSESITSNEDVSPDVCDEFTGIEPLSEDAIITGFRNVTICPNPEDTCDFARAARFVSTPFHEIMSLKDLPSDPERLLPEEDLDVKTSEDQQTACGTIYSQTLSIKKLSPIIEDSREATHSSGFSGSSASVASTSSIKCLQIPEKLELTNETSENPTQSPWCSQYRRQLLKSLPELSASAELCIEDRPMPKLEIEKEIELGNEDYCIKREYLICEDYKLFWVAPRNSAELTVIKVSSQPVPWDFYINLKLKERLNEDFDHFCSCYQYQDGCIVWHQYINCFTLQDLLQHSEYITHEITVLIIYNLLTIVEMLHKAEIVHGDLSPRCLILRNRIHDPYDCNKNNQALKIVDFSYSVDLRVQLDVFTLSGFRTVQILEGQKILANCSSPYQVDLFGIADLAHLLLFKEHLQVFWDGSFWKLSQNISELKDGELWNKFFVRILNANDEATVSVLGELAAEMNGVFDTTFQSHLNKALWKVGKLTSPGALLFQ
UniProt Q15059, sequence (Q15059 whole entry, looked up): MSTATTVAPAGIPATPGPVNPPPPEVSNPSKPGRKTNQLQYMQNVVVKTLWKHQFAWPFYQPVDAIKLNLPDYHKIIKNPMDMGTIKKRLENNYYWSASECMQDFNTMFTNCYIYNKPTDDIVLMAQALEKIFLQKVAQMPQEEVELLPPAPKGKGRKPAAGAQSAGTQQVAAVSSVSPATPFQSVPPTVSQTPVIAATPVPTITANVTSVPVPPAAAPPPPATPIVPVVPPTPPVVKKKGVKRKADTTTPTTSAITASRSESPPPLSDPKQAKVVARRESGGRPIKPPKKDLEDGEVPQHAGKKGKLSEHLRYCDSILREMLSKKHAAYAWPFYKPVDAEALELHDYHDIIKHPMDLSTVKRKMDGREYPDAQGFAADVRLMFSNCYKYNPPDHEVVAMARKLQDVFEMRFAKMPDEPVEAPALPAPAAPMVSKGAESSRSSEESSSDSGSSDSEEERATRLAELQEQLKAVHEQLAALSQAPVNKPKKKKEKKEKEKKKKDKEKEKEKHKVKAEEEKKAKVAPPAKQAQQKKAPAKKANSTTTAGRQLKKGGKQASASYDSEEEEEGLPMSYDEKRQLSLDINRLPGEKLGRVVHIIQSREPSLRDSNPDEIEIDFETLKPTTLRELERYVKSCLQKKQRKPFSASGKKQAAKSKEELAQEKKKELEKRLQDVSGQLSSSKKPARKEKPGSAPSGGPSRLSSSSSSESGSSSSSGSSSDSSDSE
UniProt O43823, sequence (O43823 whole entry, looked up): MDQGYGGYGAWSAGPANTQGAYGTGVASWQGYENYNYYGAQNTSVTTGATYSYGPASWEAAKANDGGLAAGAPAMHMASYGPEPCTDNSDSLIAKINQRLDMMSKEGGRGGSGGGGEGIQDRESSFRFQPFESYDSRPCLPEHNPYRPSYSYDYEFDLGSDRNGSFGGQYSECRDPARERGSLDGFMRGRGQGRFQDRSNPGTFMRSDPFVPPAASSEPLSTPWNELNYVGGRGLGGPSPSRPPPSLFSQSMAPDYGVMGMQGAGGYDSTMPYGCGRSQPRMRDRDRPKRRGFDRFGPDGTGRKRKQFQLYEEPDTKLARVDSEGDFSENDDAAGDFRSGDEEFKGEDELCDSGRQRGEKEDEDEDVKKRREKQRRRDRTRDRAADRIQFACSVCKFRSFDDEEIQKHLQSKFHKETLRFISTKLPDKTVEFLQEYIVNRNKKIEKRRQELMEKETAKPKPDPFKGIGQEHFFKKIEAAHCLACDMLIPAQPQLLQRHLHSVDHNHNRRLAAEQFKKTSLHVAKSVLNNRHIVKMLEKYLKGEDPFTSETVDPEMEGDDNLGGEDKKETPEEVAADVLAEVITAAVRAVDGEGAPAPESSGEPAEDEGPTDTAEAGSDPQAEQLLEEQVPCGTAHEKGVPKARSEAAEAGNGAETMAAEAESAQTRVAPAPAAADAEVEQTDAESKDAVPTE

Row | Target | log2 fold change [1] | log2 fold change [2] | log2 fold change [3] | log2 fold change [4] | log2 fold change [5]
1 | BRD3 (UniProt Q15059) | 0.002 | 1.9 (active) | 0 | 1.56 (active) | -0.021
2 | AIFM2 (UniProt Q9BRQ8) | 0.036 | 0.047 | 0.026 | 0.045 | 0
3 | ACOX3 (UniProt O15254) | 0.015 | 0.238 | -0.185 | 0.131 | 0.077
4 | AARSD1 isoform 3 (UniProt Q9BTE6) | -0.053 | -0.068 | 0.039 | 0.047 | 0.023
5 | ARHGAP25 isoform 4 (UniProt P42331) | -0.181 | -0.171 | -0.173 | -0.018 | 0.109
6 | ALDH6A1 (UniProt Q02252) | 0.082 | 0.124 | 0.128 | -0.07 | 0.019
7 | ALDH1B1 (UniProt P30837) | 0.037 | 0.064 | 0.013 | -0.047 | 0.009
8 | AK6 (UniProt Q9Y3D8) | -0.043 | 0.042 | 0.2 | -0.014 | -0.008
9 | BMP2K (UniProt Q9NSY1) | 0.015 | 0 | -0.018 | 0.035 | -0.001
10 | BYSL (UniProt Q13895) | 0.001 | -0.085 | -0.09 | 0.02 | -0.042
11 | ARL6IP4 (UniProt Q66PJ3) | 0.036 | 0.027 | 0.009 | -0.016 | -0.011
12 | BAP1 (UniProt Q92560) | -0.226 | -0.123 | -0.156 | 0.066 | -0.037
13 | ANK2 (UniProt Q01484) | -0.019 | 0.058 | 0.071 | 0.159 | 0.02
14 | ADK (UniProt P55263) | 0.026 | 0.036 | 0.154 | -0.008 | -0.057
15 | ASS1 (UniProt P00966) | -0.099 | -0.036 | 0.032 | -0.141 | -0.146
16 | AKAP8 (UniProt O43823) | 0.012 | -0.03 | 0.105 | -0.018 | 0.347 (active)
17 | ARRDC1 (UniProt Q8N5I2) | 0.005 | -0.462 (active) | -0.062 | -0.1 | -0.037
18 | BCL9L (UniProt Q86UU0) | 0.001 | -0.028 | 0.019 | 0.051 | 0.05
19 | ATP23 (UniProt Q9Y6H3) | -0.023 | -0.031 | -0.009 | -0.052 | -0.053
20 | AURKA (UniProt O14965) | 0 | 0.148 | 0.018 | 0.009 | -0.038
21 | BUB1B isoform 3 (UniProt O60566) | -0.077 | -0.004 | 0.1 | 0.01 | -0.002
22 | ARHGAP4 isoform 2 (UniProt P98171) | 0.211 | -0.101 | -0.069 | -0.122 | 0.008
23 | ACSL5 isoform 3 (UniProt Q9ULC5) | -0.024 | 0.043 | 0.101 | 0.057 | -0.178
24 | ACAP2 (UniProt Q15057) | -0.009 | -0.001 | 0.132 | 0.01 | 0.011

Source: the supplement of paper PMC10849652
